Compound activity: PubChem, several laboratories
IDE cell inh = human IDE inhibitors in live cells, primary screen, fluorescence polarization, HEK cells, FAbetaB substrate | Insulin-degrading enzyme (Homo sapiens), P14735 | FAbetaB cleavage | inhibition, % at 5.59 µM | hit rate 0.41% among 320,000;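 active means percent inhibition above the average of all tested compounds plus 3 SD, set per screening campaign, cut at about 16% in these data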;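 further: IDE supplied by intact live HEK cells; FP after avidin binding of uncleaved biotin substrate so inhibition keeps polarization high; 0% = DMSO wells and 100% = 60 µM reference IDE inhibitor Ii1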
Target sequence (P14735 whole entry, looked up): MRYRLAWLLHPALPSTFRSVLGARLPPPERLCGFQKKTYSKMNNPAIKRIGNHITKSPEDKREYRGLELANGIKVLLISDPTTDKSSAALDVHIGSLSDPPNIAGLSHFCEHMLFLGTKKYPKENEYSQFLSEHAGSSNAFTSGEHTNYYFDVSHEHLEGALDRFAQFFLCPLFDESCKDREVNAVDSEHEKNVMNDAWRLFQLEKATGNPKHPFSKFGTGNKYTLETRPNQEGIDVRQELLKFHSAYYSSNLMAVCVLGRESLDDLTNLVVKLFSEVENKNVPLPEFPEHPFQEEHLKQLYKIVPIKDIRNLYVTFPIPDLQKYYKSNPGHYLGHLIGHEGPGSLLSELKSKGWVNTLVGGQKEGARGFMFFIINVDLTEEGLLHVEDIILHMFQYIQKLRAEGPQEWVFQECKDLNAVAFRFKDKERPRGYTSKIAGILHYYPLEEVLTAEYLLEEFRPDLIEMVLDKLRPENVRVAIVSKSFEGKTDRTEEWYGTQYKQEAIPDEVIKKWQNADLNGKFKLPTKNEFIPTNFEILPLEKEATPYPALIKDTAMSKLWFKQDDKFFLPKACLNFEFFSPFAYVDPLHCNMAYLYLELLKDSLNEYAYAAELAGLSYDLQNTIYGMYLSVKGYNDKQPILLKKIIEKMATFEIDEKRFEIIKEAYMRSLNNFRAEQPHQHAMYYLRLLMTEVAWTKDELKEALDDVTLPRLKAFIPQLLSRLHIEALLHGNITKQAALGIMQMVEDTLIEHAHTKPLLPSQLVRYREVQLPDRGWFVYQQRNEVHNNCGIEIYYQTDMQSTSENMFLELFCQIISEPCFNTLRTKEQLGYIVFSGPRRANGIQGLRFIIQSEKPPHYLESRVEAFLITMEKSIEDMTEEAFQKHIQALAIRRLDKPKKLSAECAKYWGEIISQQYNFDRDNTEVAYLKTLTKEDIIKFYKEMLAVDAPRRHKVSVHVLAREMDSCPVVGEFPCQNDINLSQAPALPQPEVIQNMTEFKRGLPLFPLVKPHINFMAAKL
PP5 inh = PP5 phosphatase inhibitors, primary screen, biochemical, fluorescence; purified PP5c, OMFP substrate fluorescence; AID 1987, 2009; Serine/threonine-protein phosphatase 5 (Homo sapiens), P53041; inhibition, % at 6.7 µM; hit rate 0.18% among 320,000;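 active means inhibition above the campaign's mean inhibition across all tested compounds plus 3 SD, cut at about 9.5% in these data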;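 further: 0% = DMSO only and 100% = 100 µM cantharidin control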
SKKanGAS inh = S. pyogenes SKKanGAS growth inhibitors in kanamycin, primary screen, streptokinase expression inhibitor project, SKKanGAS strain, BacTiter-Glo luminescence; hit rate 1.3% among 300,000; inhibition, % at 7.5 µM; 6 h; AID 1662, 2009;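 active means mean replicate score, as percent of positive control median, at least 50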;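 further: strain carries kanamycin resistance gene driven by streptokinase promoter and grows in 40 µg/ml kanamycin; loss of luminescence reflects streptokinase promoter inhibition or plain growth inhibition; 0% = median of DMSO wells and 100% = positive control at its reference dose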
PP1 inh = PP1-alpha phosphatase inhibitors, primary screen, counter-screen for PP5 inhibitor project, biochemical, fluorescence, OMFP substrate, single point; Serine/threonine-protein phosphatase PP1-alpha catalytic subunit (Homo sapiens), P62136; purified PP1alpha; inhibition, % at 6.7 µM; hit rate 0.9% among 320,000; AID 2235, 2010;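 active means inhibition above the mean inhibition of all tested compounds plus 3 SD, computed separately for each screening campaign, cut at about 15% in these data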
IDE cell activ = human IDE activators in live cells, primary screen, fluorescence polarization, HEK cells, FAbeta-B substrate | Insulin-degrading enzyme (Homo sapiens), P14735 | FAbeta-B cleavage; 0% vehicle, 100% cell-free pure enzyme wells | activation, % at 5.96 µM | hit rate 0.073% among 340,000;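 active means activation above the mean of all tested compounds plus 3 SD, set per screening campaign, cut at about 17% in these data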
Exocytosis inh = LAMP-1 surface exposure blockers, TALL-104 cells – cell-based, flow cytometry, MLPCN library, primary screen; TALL-104 LAMP-1 surface exposure; cells stimulated with thapsigargin and PMA; hit rate 0.66% among 360,000; AID 651702, 2012; inhibition, % at 10 µM;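 active means inhibition above about 55%, limit read from the data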
* hit, by the source's call. Rows were chosen to be rich in hits. Some 2.8% of all compounds tested hit in one or more screens of this group.

For CN(C)c1ccc(NC(=O)Nc2nc(C(N)C3CCCCC3)cs2)cc1 (centres undefined) the results were Exocytosis inh 30.
CN(C)S(=O)(=O)N1C(=O)c2ccccc2C1=O was read as IDE cell inh 8, PP5 inh 1, SKKanGAS inh -3, PP1 inh 1, IDE cell activ 2 and Exocytosis inh -10.
For CC(C)c1ccc(NC2CCCN(C(=O)C3=NN(C)C(=O)CC3)C2)cc1 (centres undefined) the results were IDE cell inh 4, PP5 inh 0, SKKanGAS inh 1, PP1 inh -2, IDE cell activ 5 and Exocytosis inh 0.
For COc1cccc(/C=N/NC(=O)c2cc3cc([N+](=O)[O-])ccc3s2)c1O the results were IDE cell inh 0, PP5 inh 5, SKKanGAS inh 21, PP1 inh 8, IDE cell activ 4 and Exocytosis inh 69*.
Screening CCN1CCN(c2ncnc3scc(-c4ccc(OC)cc4)c23)CC1 returned IDE cell inh 2, PP5 inh 0, SKKanGAS inh 7, PP1 inh -2, IDE cell activ -2 and Exocytosis inh -6.
O=C1C2N=NN(CC(=O)N3N=C(c4ccccc4)CC3c3ccc([N+](=O)[O-])cc3)C2C(=O)N1c1ccccc1 (centres undefined) was read as IDE cell inh -4, PP5 inh 0, SKKanGAS inh 2 and PP1 inh 16*.
For O=C(Nc1ccccc1C(=O)Nc1ccccc1C(=O)O)c1ccccc1 the results were IDE cell inh 11, PP5 inh 2, SKKanGAS inh 33, PP1 inh 6, IDE cell activ -4 and Exocytosis inh 3.
For Cc1cc(/C=C2/SC(=S)N(c3cccc(Cl)c3)C2=O)c(C)n1-c1cccnc1 the results were IDE cell inh 4, PP5 inh 1, SKKanGAS inh 16, PP1 inh 7, IDE cell activ 3 and Exocytosis inh 6.
For C=CCn1c(C)cc(C(=O)CSc2nnc3n(CCC)c(=O)c4ccccc4n23)c1C the results were IDE cell activ 2 and Exocytosis inh 5.
Screening COc1ccc(-n2nnnc2S(=O)(=O)Cc2ccc(C(=O)O)cc2)cc1 returned IDE cell inh -1, PP5 inh 2, SKKanGAS inh 4, PP1 inh -1, IDE cell activ 2 and Exocytosis inh 1.
For NN(Cc1ccccc1)C(=S)Nc1ccc(Cl)c(Cl)c1 the results were IDE cell inh 7, PP5 inh 5, SKKanGAS inh 29, PP1 inh -5, IDE cell activ 2 and Exocytosis inh 61*.
`CCc1nc2ccc(C(=O)Nc3cccc(OC)c3)cn2c1N(CC)CCOC` gave Exocytosis inh 4.
COc1ccc(Cl)cc1NC(=O)c1[nH]c(C)c(C(C)=O)c1C was read as IDE cell inh 3, PP5 inh 2, SKKanGAS inh -9, PP1 inh 17*, IDE cell activ 5 and Exocytosis inh -10.
COc1cccc(C(=O)OCC(=O)c2ccc(Br)s2)c1OC was read as IDE cell inh 3, PP5 inh 3, PP1 inh 4, IDE cell activ 3 and Exocytosis inh 0.
CC1CC(C)CN(c2ncc3c(n2)CC(c2ccc(Cl)cc2)CC3=O)C1 (centres undefined) was read as IDE cell inh 4, PP5 inh 1, SKKanGAS inh 12, PP1 inh -5, IDE cell activ 2 and Exocytosis inh 4.
CC(=O)Oc1ccc(C(=O)Nc2ccccc2NC(=O)c2ccc(OC(C)=O)cc2)cc1 was read as IDE cell inh -3, PP5 inh 0, SKKanGAS inh 7, PP1 inh 3, IDE cell activ -1 and Exocytosis inh 58*.
`COCCNC(=O)c1cc2cc(Cl)cc(Cl)c2oc1=O` gave IDE cell inh 2, PP5 inh -1, SKKanGAS inh -17, PP1 inh -2, IDE cell activ 3 and Exocytosis inh 0.
For COc1cc(-c2ccc(NC(=O)NC3CC3)c(OC)c2)ccc1NC(=O)NC1CC1 the results were IDE cell inh 0, PP5 inh 1, SKKanGAS inh 55* and PP1 inh 1.
Screening CC(=O)c1cccc(OC(=O)c2ccc3c(=O)n4c(nc3c2)CCC4)c1 returned IDE cell inh 0, PP5 inh 1, SKKanGAS inh 54*, PP1 inh -3, IDE cell activ -1 and Exocytosis inh -9.
`CCc1c(C2(O)CCCCC2)[nH]c2c(C(=O)OC)cc(Cl)cc12` gave IDE cell inh 4, PP5 inh 4, SKKanGAS inh 100*, PP1 inh 0, IDE cell activ -2 and Exocytosis inh -4.
Screening COc1ccccc1C(=O)Nc1ccc(NC(=O)c2ccco2)cn1 returned IDE cell inh 4, PP5 inh 0, SKKanGAS inh -6, PP1 inh -2, IDE cell activ -3 and Exocytosis inh 10.
Cc1noc(C)c1CSCC(=O)Oc1ccc(N(C)S(=O)(=O)c2ccc(Cl)cc2)cc1 was read as IDE cell inh -4, PP5 inh 1, SKKanGAS inh 4, PP1 inh 2, IDE cell activ 3 and Exocytosis inh 4.
Cc1oc(-c2cc(F)cc(F)c2)nc1CN1CCN(C(=O)c2ccco2)CC1 was read as IDE cell inh 1, PP5 inh 3, SKKanGAS inh -7, PP1 inh 1, IDE cell activ 0 and Exocytosis inh 1.
For Cc1ccsc1/C=C1\Oc2cc(OCC(=O)c3ccccc3)ccc2C1=O the results were IDE cell inh 5, PP5 inh 1, SKKanGAS inh 35, PP1 inh 16*, IDE cell activ -3 and Exocytosis inh 4.
CC(C)/C(=N/Nc1ccccc1[N+](=O)[O-])c1ccccc1 was read as IDE cell inh 5, PP5 inh 0, SKKanGAS inh 56*, PP1 inh 5, IDE cell activ 4 and Exocytosis inh 12.
COC(=O)C1=C(C)NC(=O)/C1=C\c1cc(C)n(-c2ccc(F)cc2)c1C was read as IDE cell inh 2, PP5 inh 5, SKKanGAS inh -2, PP1 inh 2, IDE cell activ -2 and Exocytosis inh 104*.
For N=C1SC(c2ccccc2)C(=O)N1c1ncc(Cc2ccccc2Cl)s1 (centres undefined) the results were IDE cell inh -2, PP5 inh -1, SKKanGAS inh 116*, PP1 inh 16*, IDE cell activ 0 and Exocytosis inh -4.
For CCOc1cccc(C(=O)Nc2ccc(N3CCCC3)cc2)c1 the results were IDE cell inh -2, PP5 inh 4, SKKanGAS inh -2, PP1 inh 16*, IDE cell activ 3 and Exocytosis inh -11.
Cc1cccc(Nc2nnc(-c3ccc(N4CCOCC4)c([N+](=O)[O-])c3)c3ccccc23)c1 was read as IDE cell inh -7, PP5 inh 2, SKKanGAS inh 59*, PP1 inh 4, IDE cell activ -4 and Exocytosis inh 3.
Cc1cc(C)cc(NC(=S)NCCSc2ccc(Cl)cc2)c1 was read as IDE cell inh 2, PP5 inh 2, SKKanGAS inh 50*, PP1 inh 5, IDE cell activ 2 and Exocytosis inh 0.
